# Assay results from PubChem BioAssay (NCI).
# The panel holds about 83,000 compounds, 20% with a hit somewhere; the sample as a whole holds those more often.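 The endpoint reported here, percent growth, reads 100 for growth as untreated, 0 for no net growth and -100 for all cells dead.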 Unmarked numbers belong to inactive results. Active and inactive are the calls of the source. Rule for the calls: active = growth percent below 10; inactive = the rest.
# What was measured:
# Assay in all cases: NCI-60 one-dose screen, 48 h (100 = growth as untreated, 0 = no growth, -100 = all killed)
# Settings in all cases: 10 µM unless noted
# [1] = test system: HCT-15 colon
# [2] = test system: HT29 colon
# [3] = test system: SNB-75 CNS
# [4] = test system: SNB-19 CNS
# [5] = test system: U251 CNS
# [6] = test system: PC-3 prostate
# [7] = test system: SK-MEL-5 melanoma
# [8] = test system: UACC-62 melanoma
# [9] = test system: LOX IMVI melanoma
# [10] = test system: SK-MEL-28 melanoma
# [11] = test system: SK-MEL-2 melanoma
# [12] = test system: EKVX NSCLC
# [13] = test system: SN12C renal
# [14] = test system: TK-10 renal
# [15] = test system: CAKI-1 renal
# [16] = test system: CCRF-CEM leukemia
# [17] = test system: MOLT-4 leukemia
# [18] = test system: ACHN renal
# [19] = test system: UO-31 renal
# [20] = test system: A498 renal
Compound,growth [1],growth [2],growth [3],growth [4] [%],growth [5],growth [6],growth [7],growth [8],growth [9],growth [10],growth [11] [%],growth [12],growth [13],growth [14],growth [15],growth [16],growth [17],growth [18],growth [19],growth [20]
COc1ccc(/C=C2\Oc3cc(OCCCN4CCCCC4)ccc3C2=O)cc1OC,76.4%,59.3%,78.9%,93.7,94.2%,79.6%,94.5%,99.1%,81.7%,105%,108,91.5%,93.5%,89.1%,92.8%,28.9%,83.3%,–,–,–
CC(Sc1nc2sc3c(c2c(=O)n1-c1ccc(Cl)cc1)CCCC3)C(=O)Nc1nc(-c2ccc(Br)cc2)cs1 (stereo unspecified),95.4%,94.7%,95.9%,96.6,97.2%,95.6%,97.4%,88.9%,96.3%,105%,101,90.1%,96.8%,99.5%,94.4%,105%,94.1%,106%,–,–
N#C/C(=C\c1cccc(C#N)c1)c1ccccc1,111%,96.6%,88.9%,109,89.2%,99.7%,101%,108%,98.9%,115%,112,90.7%,98.9%,–,96%,–,–,–,93.3%,112%
C=C1C(=O)O[C@H]2[C@H]1CC/C(CNC(=O)/C=C/c1ccccc1)=C\CC[C@@]1(C)O[C@@H]21,-72.7% (active),-22.8% (active),86.8%,52.5,46.1%,9.48% (active),40.6%,-81.6% (active),-88% (active),-38.1% (active),40.8,-16.2% (active),-32.1% (active),-47.1% (active),-88.1% (active),1.78% (active),-26.4% (active),-34.5% (active),–,–
O=C1c2c(c3c4cccc(F)c4[nH]c3c3ccc4ccccc4c23)C(=O)N1O,15.5%,23.8%,68.7%,30.2,26.8%,32.5%,9.72% (active),26.9%,18.4%,58.5%,51.5,63.8%,41.5%,91.1%,29.4%,7.09% (active),3.29% (active),27.8%,–,27.2%
Cn1ccc2c1CC1CN(Cc3ccco3)C(=O)C1C2C(=O)O (stereo unspecified),95.8%,101%,74.3%,98,97.3%,100%,102%,95.5%,94.6%,101%,99.2,91.1%,97.2%,102%,94.1%,105%,103%,105%,–,98.3%
CC(=O)[C@@H]1CC[C@]2(C(N)=O)CC[C@]3(C)[C@H](CC[C@@H]4[C@@]5(C)CCCNC(C)(C)[C@@H]5CC[C@]43C)[C@@H]12,70.7%,3.98% (active),80.4%,86.2,81.7%,65.5%,75.9%,83.5%,84.4%,95.8%,86.2,93.9%,86.5%,120%,93.1%,88.3%,60.5%,107%,–,–
CN1CCN(c2ccc(NC3=C(Cl)C(=O)c4ncccc4C3=O)cc2C(F)(F)F)CC1,-47% (active),78.3%,96.9%,101,88.6%,62.9%,92.8%,87%,-56.2% (active),76.9%,89,110%,93.9%,–,-95.6% (active),-1.56% (active),1.95% (active),-56.2% (active),-80.4% (active),–
COc1cc2nc(-c3ccc(C(F)(F)F)cc3)cc(OCCN3CCCCC3)c2cc1OC,43.7%,46.4%,54.4%,91.1,72.3%,61.3%,70.4%,89.7%,-15.5% (active),–,105,62.4%,63.6%,93.9%,45.2%,78.8%,65.3%,81.4%,54.3%,–
Cc1nn(-c2ccccc2)c(Cl)c1/C=N\N=c1/sc2ccccc2n1C,103%,93.3%,107%,98.6,103%,89.5%,104%,87.1%,–,103%,114,110%,86.8%,99.1%,101%,92.7%,–,107%,93%,83.1%
O=C(CCN1CCCC1)Nc1ccc2c(NCCCc3ccccc3)c3ccccc3nc2c1,36.3%,3.74% (active),23%,24.6,-58.9% (active),-0.52% (active),67.4%,43.5%,-87% (active),–,38.9,40.8%,14%,5% (active),27.5%,-11.8% (active),-18.5% (active),33.1%,31.8%,–
Nc1c(C(=O)Nc2cccc3cnccc23)sc2nc3c(cc12)CN(Cc1ccccc1)CC3,107%,108%,96.5%,99.6,108%,91.3%,98.8%,96.4%,103%,–,116,101%,97.5%,140%,90.1%,109%,107%,99.9%,75.5%,–
O=C1Nc2cc(Cl)ccc2/C1=C\c1c(-c2ccc(F)cc2)nc2ccccn12,12.5%,4.36% (active),-16.9% (active),22.2,22.9%,12.8%,-10.9% (active),10.6%,11.1%,–,23.7,34.5%,19.1%,72.7%,21.5%,7.67% (active),-4.44% (active),41%,28.7%,-17% (active)
COc1cc(/C=C\c2cc(OC)c(OC)c(OC)c2)cc(N)c1OC,70%,87%,78.7%,88.6,91.2%,82.1%,86.7%,74.7%,86.8%,–,74.2,94.1%,93.4%,–,56.4%,74%,93.1%,105%,69%,76.5%
CCNC(=O)Oc1ccc(/C(=C(\C)c2ccccc2)c2ccc(OCCCN(C)C)cc2)cc1,52.1%,9.13% (active),90.9%,88.3,66.3%,73.3%,80.9%,76.1%,67.1%,–,97.2,84%,81.1%,84.5%,–,82.7%,65.8%,–,55.4%,–
CN1C(=O)NC(c2ccc3c(c2)OCO3)C=C1c1ccccc1 (stereo unspecified),77.8%,84.2%,80.2%,92.5,72%,102%,99%,89.8%,96.5%,–,100,95.4%,89%,85%,82.8%,87.2%,94.3%,105%,64.7%,–
